Among all 350,000 compounds or so, about 1,600 (0.46%) were called active. Many of the other results were omitted from the sample, so actives are more common in it than they were. A number with no mark means an inactive call.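 How the source made its calls: active means every replicate reaching a set inhibition limit, whatever the replicate mean (cut at about 25% in these data); inconclusive means mean inhibition reaches that limit but some replicates miss it; inactive means the rest.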

The target of the assay is Protein AF-9 (Homo sapiens) (UniProt P42568). The experiment in a line: inhibitors of AF4 peptide binding to AF9, primary screen, biochemical, AlphaScreen, biotin-AF4 peptide, FLAG-AF9, single point (AID 651704).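 Further: 0% = plate neutral control median and 100% = total signal loss.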 The conditions noted are these: at 10 µM, stronger effect = higher value. (In Alpha technology, singlet oxygen from a donor bead excites a nearby acceptor bead.)
Chain of Protein AF-9 (Homo sapiens) (P42568 whole entry, looked up): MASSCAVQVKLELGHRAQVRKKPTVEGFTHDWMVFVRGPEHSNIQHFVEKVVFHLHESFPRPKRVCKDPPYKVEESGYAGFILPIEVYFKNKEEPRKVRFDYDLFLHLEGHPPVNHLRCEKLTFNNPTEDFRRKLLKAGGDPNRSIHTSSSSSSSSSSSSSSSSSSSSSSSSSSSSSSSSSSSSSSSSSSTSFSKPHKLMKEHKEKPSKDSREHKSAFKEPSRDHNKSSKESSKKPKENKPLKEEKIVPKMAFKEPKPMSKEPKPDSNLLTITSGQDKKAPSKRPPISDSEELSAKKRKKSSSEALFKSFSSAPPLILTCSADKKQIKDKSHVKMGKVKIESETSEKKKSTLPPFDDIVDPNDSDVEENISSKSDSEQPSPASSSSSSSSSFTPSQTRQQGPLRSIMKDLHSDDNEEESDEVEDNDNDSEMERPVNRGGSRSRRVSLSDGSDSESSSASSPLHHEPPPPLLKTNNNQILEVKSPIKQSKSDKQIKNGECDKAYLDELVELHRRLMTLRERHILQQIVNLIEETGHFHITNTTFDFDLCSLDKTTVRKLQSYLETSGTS
For `O=C(C[C@H]1CC[C@H]2[C@@H](COC[C@H](O)CN2C(=O)Nc2ccc(Cl)cc2)O1)NCC1CC1`, the inhibition (commonly the change of the read-out against control, counted positive when it falls) is 2.2%.
Regarding `Cc1ccc(NC(=O)c2ccco2)cc1`, the inhibition is 2.52%.
Under `COc1ccc2c3c(n(C)c2c1)[C@@H](CO)N(C(=O)CN1CCOCC1)CC31CN(C(=O)CC2CC2)C1` stands 0.071%.
In the case of `CCCC#Cc1ccc([C@H]2[C@H]3CN(C(=O)Nc4ccc(F)cc4)CC(=O)N3[C@H]2CO)cc1` it was 0.647%.
As for `CC(C)(C)[S@](=O)N1Cc2cc(C(=O)N[C@@H]3CCN(Cc4ccccc4)C3)nc(-c3cccc(-c4ccncc4)c3)c2[C@@H]1CCO`, the inhibition is 4.53%.
In the case of `CO[C@@H]1CN(C)C(=O)c2ccc(NC(C)=O)cc2OC[C@@H](C)N(Cc2ccc(-c3ccccn3)cc2)C[C@H]1C` it was 2.32%; in that of `Cc1ccc(Nc2nc(Cl)c(C=O)s2)cc1`, -4.45%; in that of `CCOc1cc(N2CCOCC2)c(OCC)cc1NC(=O)c1ccc(C)s1`, 13.4%.
As for `C[C@H](CO)N1C[C@H](C)[C@H](CN(C)Cc2ccccc2)OCCCC[C@H](C)Oc2ccc(NC(=O)Cc3ccccc3)cc2C1=O`, the inhibition was 3.76%.
Under `Cc1ccc(S(=O)(=O)N2C[C@@H](O)COC[C@@H]3O[C@H](CC(=O)NCc4ccc(Cl)c(Cl)c4)CC[C@H]32)cc1` stands 0.126%; under `CCN(CC(=O)Nc1ccc(NC(C)=O)cc1)C(=O)C1CC(=O)N(c2ccc3c(c2)OCCO3)C1` (stereo unspecified), 28% (active); under `CO[C@@H]1CN(C)C(=O)c2ccc(NC(=O)NC(C)C)cc2OC[C@@H](C)N(C)C[C@H]1C`, -3.29%.
Consider `Oc1c(CN2CCN(c3ccc(F)cc3)CC2)cc(Cl)c2cccnc12`, for which the inhibition was 41.3% (active).
In the case of `COc1ccc(OCC(=O)Nc2ccc(N3CCC(C)CC3)cc2)cc1` it was 1.34%; in that of `CC(=O)c1c(N2CCN(c3ccc(F)cc3)CC2)nc(=S)n(-c2ccccc2)c1C`, 26.4% (active); in that of `Cc1ccc(S(=O)(=O)Nc2ccc3c(c2)C(=O)N([C@H](C)CO)C[C@@H](C)[C@@H](CN(C)C(=O)CCC(F)(F)F)OCCCC[C@@H](C)O3)cc1`, -0.265%.
In the case of `CCCNC(=O)N1CCC2(CC1)CN(Cc1ccccc1)[C@H](CO)c1[nH]c3cc(OC)ccc3c12` it was 1.99%; in that of `Cc1cc(C)nc(N/N=C/c2c(CO)cnc(C)c2O)n1`, -5.08%; in that of `C[C@@H]1CN([C@H](C)CO)C(=O)c2c(c3ccccc3n2C)-c2ccccc2CO[C@H]1CN(C)Cc1ccc(F)cc1`, -2.73%.
Under `COc1cccc2sc3cc(NCC[C@@H]4CCCN4C)ccc3c(=O)c12` stands 3.58%.
As to `COCC#Cc1ccc([C@@H]2[C@@H](CO)N3C(=O)CN(C(=O)C4CCOCC4)C[C@@H]23)cc1`, the inhibition was -0.906%.
In the case of `Cc1cccc(C)c1NC(=O)CNC(=O)c1ccc2c(c1)OCCO2`, the inhibition is -2.49%.
As to `COc1ccc([N+](=O)[O-])cc1N(CC(=O)Nc1ccccc1C(=O)N1CCOCC1)S(C)(=O)=O`, the inhibition was 1.49%.
In the case of `O=[N+]([O-])c1ccccc1Nc1ccc(O)cc1`, the inhibition was 28.1% (active).
Under `CCOC(=O)c1ccc(NC(=O)C2CC(=O)N(c3ccc4c(c3)OCCO4)C2)cc1` (stereo unspecified) stands -0.164%.
Turning to `COc1ccc2[nH]c3c(C)c4cc[n+](C)cc4c(C)c3c2c1`, the inhibition is 57.7% (active).
Consider `COc1ccccc1NC(=O)Nc1ccc2c(c1)OC[C@H](C)NC[C@H](C)[C@@H](OC)CN(C)C2=O`, for which the inhibition was 1.19%.
With `COc1ccc(NS(=O)(=O)c2cc(NC(=O)C3CCCCC3)ccc2N2CCOCC2)cc1`, the inhibition is 1.75%.
With `CCN(CC)CCOc1ccc2c(c1)C(=NNC(=O)c1ccccn1)c1cc(OCCN(CC)CC)ccc1-2`, the inhibition is 56.9% (active).
Under `C[C@@H]1CCCCO[C@H](CN(C)C(=O)Nc2ccc3c(c2)OCO3)[C@@H](C)CN([C@@H](C)CO)C(=O)c2cc(NC(=O)CCC(F)(F)F)ccc2O1` stands 7.93%.
`Cc1noc(C)c1NC(=O)Nc1ccc2c(c1)CC(=O)N([C@H](C)CO)C[C@@H](C)[C@@H](CN(C)S(=O)(=O)c1ccc(Cl)cc1)O2`: the inhibition is -0.675%.
Take `N#C[C@@H]1[C@H](c2ccccc2-c2cccc(F)c2)[C@@H](CO)N1C(=O)CN1CCOCC1`: the inhibition is -3.02%.
Under `COc1ccc2c3c(n(C)c2c1)[C@H](CO)N(Cc1cccnc1)CC31CCN(Cc2cccnc2)CC1` stands 13.7%.
Regarding `O=C(c1ccc(F)cc1)N1CCC(n2nnc3ccccc32)CC1`, the inhibition is -0.54%.
With `Cc1cccc(S(=O)(=O)N2CCCCN3[C@@H](CO)[C@H](c4ccc(-c5cccnc5)cc4)[C@@H]3C2)c1`, the inhibition is -0.659%.
In the case of `CC(C)CC(CO)N1CCN(C(=O)c2ccc(Cl)cc2Cl)CCC1=O` (stereo unspecified) it was 38.9% (active).
Under `COc1ccc2c3c(n(C)c2c1)[C@@H](CO)N(Cc1ccccc1)CC31CN(C(=O)C2CC2)C1` stands 2.25%; under `COCC#Cc1ccc2c(c1)O[C@@H](CN(C)Cc1ccccn1)[C@@H](C)CN([C@@H](C)CO)S2(=O)=O`, -4.38%; under `CC(C)C[C@@H](CO)N1CCN(Cc2ccc(O)cc2)CCC1=O`, -1.96%.
In the case of `CO[C@H]1CN(C)C(=O)c2ccc(NC(=O)C3CC3)cc2OC[C@@H](C)N(Cc2ccc(F)cc2)C[C@@H]1C` it was 2.37%; in that of `CCCN1[C@@H]2c3ccc(-c4ccccc4)c(=O)n3C[C@@H]2[C@@H](CO)[C@@H]1C(=O)N(C)C`, -2.05%; in that of `COc1cc2c(cc1NC(=O)COC(=O)/C=C/c1ccccc1)oc1ccccc12`, 30.3% (active).
In the case of `CN1C(=O)c2cc(NC(=O)c3ccno3)ccc2OC[C@H]2O[C@@H](CC(=O)NCC(F)(F)F)CC[C@@H]21`, the inhibition was -0.947%.
For `O=C(N[C@H]1CC[C@H](CCn2cc(C3(O)CCCC3)nn2)O[C@H]1CO)C1CC1`, the inhibition is -0.223%.
Under `O=C(Cc1cccnc1)N1CC(=O)N2[C@@H](CO)[C@@H](c3ccc(C#CC4CCCC4)cc3)[C@@H]2C1` stands 0.34%.
Take `Cc1ccc(S(=O)(=O)Nc2ccc3c(c2)C(=O)N([C@@H](C)CO)C[C@@H](C)[C@@H](CN(C)S(=O)(=O)c2ccc(C)cc2)O3)cc1`: the inhibition is -1.03%.

The record behind these values is PubChem BioAssay AID651704 (Broad Institute, 2012).
